In all, about 33,000 sequences were measured (“E-score (-0.5 to 0.5)”: median about -0.012, highest 2% from about 0.27 on). This is one part of a sample in which the highest values are shown more often than they occur.
Each sequence was assayed against T1, Vhr1 (UniProt P40522) (assay: PBM E-score (8-mer binding enrichment) (E-score (-0.5 to 0.5)); higher = stronger / more preferred TF binding). Conditions: protein concentration: 200 nM; construct: GST-full length.
T1 sequence: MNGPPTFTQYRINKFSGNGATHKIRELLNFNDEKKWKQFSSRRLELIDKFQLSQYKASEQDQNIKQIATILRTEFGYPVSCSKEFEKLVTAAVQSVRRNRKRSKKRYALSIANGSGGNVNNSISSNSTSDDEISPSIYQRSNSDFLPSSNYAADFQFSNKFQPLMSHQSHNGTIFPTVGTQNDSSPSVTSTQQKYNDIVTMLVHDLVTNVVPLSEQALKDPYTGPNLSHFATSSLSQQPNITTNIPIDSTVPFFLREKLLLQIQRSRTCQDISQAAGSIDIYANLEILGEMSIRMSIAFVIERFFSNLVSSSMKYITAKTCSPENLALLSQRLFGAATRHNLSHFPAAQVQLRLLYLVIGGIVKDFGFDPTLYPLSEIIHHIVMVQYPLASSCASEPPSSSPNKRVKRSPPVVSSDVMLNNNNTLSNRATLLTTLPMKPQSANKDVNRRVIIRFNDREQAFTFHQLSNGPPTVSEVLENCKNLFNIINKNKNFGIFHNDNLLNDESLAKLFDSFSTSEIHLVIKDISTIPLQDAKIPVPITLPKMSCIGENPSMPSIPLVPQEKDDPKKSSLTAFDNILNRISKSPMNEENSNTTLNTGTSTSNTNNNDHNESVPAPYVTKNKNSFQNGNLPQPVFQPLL
Summary of the method: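 For each ungapped eight-base word taken together with its reverse complement, the Universal PBM Analysis Suite assigned an E-score. Binding data came from GST-tagged yeast transcription factors, applied at about 100-200 nM, on universal all-10-mer Agilent arrays made double-stranded by primer extension. Fluorescent anti-GST marked bound protein, and scans were normalised with masliner.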

Sequence | PBM E-score
CGAGTCAA | 0.278
CACTCATC | 0.137
ACATAACA | 0.0352
AGTCGACG | 0.278
AGTCATTG | 0.389
GAGGATAA | 0.0571
GACTCACC | 0.469
CGATTTAG | -0.0352
GGTCATAC | 0.0467
GTTGACTA | 0.261
ACACGGAT | 0.287
GGGAGGAC | -0.0865
ATAATATG | 0.206
GGAATCAA | 0.154
GTCATGAA | 0.257
ACGGTAAC | 0.0764
AGGCACAT | 0.0884
ACTCACGC | 0.366
CTTAGTAA | -0.0159
ACCCGATG | 0.137
GAACTAGC | -0.118
TACTCCGA | 0.174
GACTACCA | 0.306
CCATTAGC | -0.0966

Sequence | PBM E-score
CCTCCCCA | 0.28
ATCCAATA | 0.135
CGAGTCGC | 0.34
GTTCTTGA | -0.0686
AACTGATC | 0.157
CGACTAAC | 0.303
TACTCCTA | 0.123
GCAATGGA | -0.128
AGAAGATA | -0.193
GAGGTTGC | -0.0739
ATGTGTCG | 0.29
AGTCAGGA | 0.355
ACACGACC | 0.109
AAGAAACA | -0.161
GCACTCAC | -0.0104
CGAGTCCA | -0.0942
CCGCTAGC | -0.266
AACTCCGC | -0.0635
GAATCGAC | -0.005
ATGATTAA | 0.264
AAGTCACA | 0.246
TAGAGTGA | -0.0169
GAAGATCA | -0.185
ATCATGAA | 0.118

Sequence | PBM E-score
TAAAGCAA | -0.0681
GCTAGTTA | 0.00532
ACCGCCAC | 0.0902
AGATCCCT | -0.142
ATGAAACC | 0.137
GGGAGTTA | -0.144
CGCCAAGA | -0.0615
CATTTGAA | -0.0815
GGTCACCA | -0.102
AGTATGAA | 0.203
CACTCATA | 0.179
AACTCAGA | 0.0696
ATGTCATC | 0.0412
AAGAGGAT | -0.0743
CACCAGAC | 0.309
GATCAGGC | -0.00147
GAAATTTA | -0.157
ATGGGTGA | 0.322
ACGCTCCC | -0.108
AGATCTGC | -0.0821
GACTATAA | 0.0359
GCGAAGAA | -0.191
AGTCATGA | 0.466
CCGGACTC | 0.303

Sequence | PBM E-score
ATCACATA | 0.19
ACTGACTA | 0.295
AAGTCCGA | -0.205
ACGGTAGT | 0.125
GACAGACC | -0.067
CCGAATGA | 0.166
GCAATTCC | -0.163
TCTCAACA | 0.113
CCTGATGC | -0.0265
AGACTCCT | 0.186
CATCCATC | 0.0866
CAAGGGCA | -0.168
ATAGCATG | -0.034
AAGCTTCC | -0.37
AAGAGGGT | -0.255
ACTGGGTA | -0.00457
AGTCTGCC | 0.0302
TACTCACA | 0.285
CTAAGAAA | -0.112
ACATAGTA | 0.188
CACCCACA | 0.241
GCTTGCAA | 0.0649
CGCACCAG | 0.302
GAATTTGC | -0.0954

From the supplement of paper PMC3334620
